The list is not random: actives were taken first. Their share in the collection is about 19%.
TDP1 cell CPT: growth inhibition of DT40 Tdp1-/-;hTDP1 cells with camptothecin (screen for TDP1 inhibitors) | chicken DT40 Tdp1-/-;hTDP1 cells + 20 nM CPT, ATP luminescence, 48 h | hit rate 12% among 420,000 | Potency, µM (series often up to 46.2 µM), inactives show top-dose activity change, negative = growth inhibition, usual class: inhibitors; further: nearly all actives have a fitted effect of over 55% in size
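Cell growth measured by CellTiter-Glo luminescence after a minimum 48 h, 37 C compound exposure with 20 nM CPT in Tdp1-knockout DT40 cells stably expressing hTDP1, seeded 400/well; qHTS titration format.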
HT1080 IDH1KD tx: HT-1080 IDH1 knockdown cell toxicity (counter line). hit rate 2% among 360,000. AID 686971. HT-1080 IDH1 knockdown viability, ATP luminescence, 48 h. Potency, µM (top dose mostly 46.1 µM), for inactives: top-dose activity, negative = toxicity, most hits filed as cytotoxic;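 further: 0% = DMSO wells and -100% = cell-free medium wells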
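Assay cells: HT-1080 with IDH1 knockdown, 750 per well, RPMI/5% FBS. Exposure: 48 h at 37 °C following 2 h pre-incubation. Read: CellTiter-Glo luminescence; fitted concentration-response, curve class assigned.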
DT40 TDP1 no CPT: qHTS for Inhibitors of human tyrosyl-DNA phosphodiesterase 1 (TDP1): qHTS in cells in absence of CPT; DT40 Tdp1-/- hTDP1 cells, no CPT, ATP luminescence, 48 h; Potency, µM (series often up to 46.2 µM), without a hit: top-dose activity change, negative = growth inhibition, most hits filed as inhibitors; hit rate 15% among 420,000; further: nearly all actives have a fitted effect of over 55% in size
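Seeded 400 DT40-hTDP1 cells/well (vehicle DMSO, no 20 nM CPT); pinned compounds; ≥48 hr at 37 °C; CellTiter-Glo luminescence as viability measure.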
KB-3-1 tox: kills parental KB-3-1 adenocarcinoma cells | KB-3-1 viability, CellTiter-Glo ATP luminescence, 72 h | Potency, µM (doses to about 46.1 µM), usual class: cytotoxic | hit rate 1.4% among 400,000; further: nearly all actives have a fitted effect of over 60% in size
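Cytotoxicity in the drug-sensitive parental line KB-3-1 was scored as loss of CellTiter-Glo luminescence following 72 h incubation with compound. Values come from curve fitting of normalized concentration-response data.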
KB-V1 cytotox: KB-V1 MDR subline cytotoxicity; KB-V1 MDR cells viability, CellTiter-Glo, 72 h; Potency, µM (titrated, usually from 46.1 µM), most hits filed as cytotoxic; hit rate 3.4% among 400,000; further: nearly all actives have a fitted effect of over 60% in size
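In this primary screen, KB-V1 cells overexpressing P-gp are incubated with library compounds (lowest to highest concentration) for 72 h at 37 degrees C before a luminescent ATP viability read.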
HT1080-NT tox: kills 2HG-producing HT-1080-NT fibrosarcoma cells; HT-1080-NT fibrosarcoma viability, CellTiter-Glo ATP luminescence, 48 h; Potency, µM (top dose mostly 46.1 µM), without a hit: at the top dose activity, negative = less viability, hits mostly cytotoxic; hit rate 1.6% among 360,000; AID 686970;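 further: NT is the 2HG producing partner of a matched IDH1 knockdown line; 0% = DMSO-treated cells and -100% = media-only wells without cells; nearly all actives have a fitted effect of over 55% in size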
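Toxicity toward the 2HG-producing NT line was scored as %Activity, normalised to DMSO and no-cell wells, from CellTiter-Glo luminescence after 48 hours' treatment.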
Numbers without * were called inactive; i = inactive; ? = inconclusive; / = no result given. The call rests on the fitted dose curve; in most records, active means well fitted curve in the direction sought with a large enough effect; inconclusive means small, poorly fitted or top-dose-only effect, or another doubt; inactive means no such curve, though single readings can be large; an effect the other way counts as inactive or inconclusive. Unless noted, on the % scale 0 is the no-effect control and ±100 the full control effect; potency means the concentration at half of the fitted maximal effect.

SMILES	TDP1 cell CPT	HT1080 IDH1KD tx	DT40 TDP1 no CPT	KB-3-1 tox	KB-V1 cytotox	HT1080-NT tox
CCOc1ccccc1NC(=O)c1c(NC(=O)c2ccncc2)sc2c1CCC(C(C)(C)C)C2 (centres undefined)	-23%	/	-17%	i	i	/
CCOc1ccc(NC(=O)C2=C(C)C(=O)OC23CCC(C)CC3)cc1 (centres undefined)	?	-9%	16µM*	i	i	2%
COc1ccc(-c2[nH]ncc2C(=O)NCc2ccccc2C)cc1	-8%	/	-12%	/	/	/
CC(C(=O)NC1C=CS(=O)(=O)C1)N1C(=O)/C(=C/c2cccc(Cl)c2)SC1=S (centres undefined)	16µM*	?	-16%	i	i	?
COc1ccc(-c2cn3cccnc3n2)cc1NC(=O)c1ccc(Br)o1	16µM*	4%	?	?	i	23%
COc1cc(-c2ccc(=O)[nH]n2)ccc1OC(F)F	-1%	-9%	-1%	0.46µM*	0.052µM*	25%
O=C(N[C@@H]1CCC(=O)N(CC[C@H](Sc2ccc(Br)cc2)c2ccccc2)CC1)OCc1ccccc1	26µM*	-3%	18µM*	?	?	-7%
CCN(CC)c1ccc(NC(=O)C2CCCN(S(=O)(=O)c3ccc4c(c3)oc(=O)n4C)C2)c(C)c1 (centres undefined)	21µM*	/	10µM*	i	?	/
COC1=C(OC)C(=O)C(C/C=C(\C)CC/C=C(\C)CC/C=C(\C)CC/C=C(\C)CC/C=C(\C)CC/C=C(\C)CC/C=C(\C)CC/C=C(\C)CC/C=C(\C)CCC=C(C)C)=C(C)C1=O	6%	/	5%	/	/	/
N#Cc1ccc(-c2csc(NNC(=O)c3ccccc3)n2)cc1	?	10µM*	?	i	i	-4%
Cc1cc(C(=O)CSc2ncn[nH]2)c(C)n1-c1cccc(S(=O)(=O)N2CCOCC2)c1	?	-6%	18µM*	i	?	-7%
COn1c(SCc2ccc(C)cc2C)nc2ccccc2c1=O	21µM*	?	18µM*	?	?	-27%
CCCn1c(=O)n(-c2ccccc2Cl)c(=O)c2sc3ccccc3c21	?	/	?	i	i	/
Cc1cc(Nc2cccc(C(F)(F)F)c2)nc2ccc(NC(=O)c3cncc(Br)c3)cc12	5.8µM*	/	5.2µM*	/	/	/
CCOC(=O)c1ccc(CN(Cc2ccc(C)cc2)S(=O)(=O)c2cccc([N+](=O)[O-])c2)cc1	4%	10%	?	i	i	6%
Cc1cc(C)c2c(=O)cc(CSCC(=O)Nc3ccccc3Cl)[nH]c2c1	-9%	/	-16%	i	i	/
CO[C@@H]1CN(C)C(=O)c2cc(NC(=O)NC3CCCCC3)ccc2OC[C@@H](C)N(CCc2ccccc2)C[C@@H]1C	16µM*	?	?	i	i	?
Cc1ccc(-n2ncc(C(=O)N3CCCCC3)c2C2CCN(C(=O)OC(C)(C)C)CC2)c(C)c1	?	/	?	i	i	/
CC1=NN(c2cccc(C(=O)O)c2)C(=O)/C1=C\C=C\c1ccco1	?	0%	?	i	i	4%
COC(=O)c1ccc(/C=C(\C#N)C(=O)NC(C)c2ccccc2)cc1 (centres undefined)	9.2µM*	?	10µM*	?	i	?
CCN1CCN(C(=O)c2cnn(-c3ccc(F)cc3)c2-n2cccc2)CC1	/	/	/	i	i	/
COCc1ccc(O)c2ncccc12	4.6µM*	5.8µM*	4.6µM*	15µM*	12µM*	4.6µM*

Compound activity as filed in PubChem.
